PPC-1+TRAIL kill: compounds killing PPC-1 cancer cells with TRAIL present, primary screen, TRAIL potentiator project, ATPLite luminescence, uHTS; PPC-1 cells + TRAIL, ATPLite viability luminescence; cell killing (% activity), % at 4 µM or 5 µM; actives 0.41% (n = 220,000); AID 1443, 2008;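 active = cell killing above 50% in the first pass at 4 µM, then a duplicate retest at 5 µM averaging 50% or more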;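 also: plate controls were cells with TRAIL plus DMSO for no effect and medium-only wells lacking cells for full effect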
C8 TRAIL sens: viability loss with TRAIL in NB7+C8 cells, primary screen, TRAIL sensitizer project, cell-based, ATPlite luminescence; inhibition (viability loss, TRAIL sensitization), % at 10 µM; actives 1% (n = 360,000); AID 624354, 2012;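 active = compounds causing at least 50% loss of cell viability in the single-dose screen, relative to plate controls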
KKLEB tox: cytotoxicity in KKLEB CF airway cells, primary screen, cytotoxicity control for CF NF-kB inhibitor project, cell-based, uHTS, fluorescence assay plates. activity change (cytotoxicity), % at 5 µM. actives 0.36% (n = 360,000). KKLEB CF airway cells viability, ATPlite luminescence, overnight; stronger effect = lower value; cells stimulated with P. aeruginosa culture filtrate;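 active = corrected activity change at or below -50% at 5 µM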
HIF-2a inh: HIF-2a reporter inhibitors, primary screen, luminescence, 786-0 RCC cells; 786-0 RCC cells HIF-2a reporter, luciferase luminescence, overnight; inhibition, % at 18.8 µM; actives 0.72% (n = 360,000); AID 624352, 2012;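 active = inhibition of the luminescence signal of 40% or more relative to plate controls, in a single-dose primary screen at 18.75 µM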
Peg3 prom inh: Peg3 promoter-driven luciferase inhibitors, primary screen, cell-based, HeLa, luciferase luminescence; AID 588405, 2011; inhibition, % at 20 µM; actives 1.7% (n = 360,000); HeLa PEG-Prom luciferase reporter, overnight;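 active = inhibition of at least 50% at 20 µM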
CF NFkB block: inhibitors of PAF-induced NF-kB signaling, primary screen, cell-based, GFP fluorescence, uHTS; KKLEB NF-kB-GFP reporter, GFP fluorescence overnight; inhibition, % at 5 µM; actives 0.86% (n = 360,000);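 active = at least 50% inhibition at 5 µM, scaled per plate between neutral and stimulator controls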;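 also: PAF is a Pseudomonas aeruginosa culture filtrate used as stimulus; plate controls were PAF-stimulated DMSO wells for no effect and unstimulated DMSO wells for full effect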
* = called active by the depositor; . = no result shown. Most compounds without a hit are left out; they make up all but 3.1% or so of the library.

SMILES | PPC-1+TRAIL kill | C8 TRAIL sens | KKLEB tox | HIF-2a inh | Peg3 prom inh | CF NFkB block
CC(C)(C)OC(=O)NCc1ccc(NC(=O)c2nc[nH]c2C(=O)NCCCCCCNC(=O)c2[nH]cnc2C(=O)Nc2ccc(CNC(=O)OC(C)(C)C)cc2)cc1 | . | 36 | -83* | 13 | 101* | 88*
COc1ccc2c(c1OC)C(=O)N(c1nccs1)C2 | 5 | 10 | 20 | -183 | -159 | -14
O=C(NC(CO)(CO)CO)c1coc(=O)c(Br)c1 | 5 | 0 | 3 | -13 | 3 | 20
Cc1cc(=O)[nH]c(SCC(=O)Nc2cc(S(=O)(=O)N3CCCC3)ccc2Cl)n1 | 16 | -1 | -2 | 10 | 9 | 6
CN(C)c1ccc(C=Cc2cnccn2)cc1 | . | 80* | -44 | -102 | -154 | 34
CC1CCC(C(C)C)C(OCC(O)CNC(C)c2ccccc2)C1 (stereo not drawn) | 6 | 7 | -33 | 2 | 106* | 12
CC(=O)Nc1nc2[nH]ccc2c(=O)[nH]1 | . | -11 | 6 | 1 | -1 | 7
CN1CCN(c2ccc(NC(=O)c3ccco3)cc2Cl)CC1 | . | 30 | -1 | -51 | -153 | -5
COc1ccc(C(C)(O)c2nc(-c3cccc(C(F)(F)F)c3)cs2)cc1 (stereo not drawn) | . | 7 | 2 | -6 | 23 | -6
CC1=C([N+](=O)[O-])C(c2cccc(Br)c2)C2=C(N1)c1ccccc1C2=O (stereo not drawn) | 20 | -18 | -56* | 17 | 38 | 35
N/C(=N\OC(=O)c1ccc(Cl)cc1Cl)c1ccc(Cl)cc1 | 18 | 87* | -10 | -53 | -201 | -16
COc1ccc(CC(=O)Nc2ccc(-c3cn4ccccc4n3)cc2)cc1OC | 25 | 15 | -1 | -48 | -33 | -7
CN(C)CCNC(=O)/C(=C/c1ccc(-c2ccc(Cl)cc2Cl)o1)NC(=O)c1ccccc1 | 31 | 21 | -27 | 13 | 111* | 27
COc1cc(NS(=O)(=O)c2ccc(F)cc2)c(OC)cc1NC(=O)C1CC1 | 7 | . | . | . | . | .
C=CCOc1ccc(/C=C2\SC(N)=NC2=O)cc1OC | . | -11 | -7 | 1 | -24 | 10
CN(c1ccccc1)S(=O)(=O)c1cccc(NC(=O)c2ccc(Cl)c([N+](=O)[O-])c2)c1 | . | 21 | 7 | 0 | 93* | 2
COc1ccccc1/C=C1\SC(=O)N(CCC(=O)NNC(=O)c2ccccc2Cl)C1=O | 23 | 2 | -3 | -19 | -89 | 0
CCOc1ccc(/C=C2/SC(=S)N(CCC(=O)Nc3ccc(C(=O)O)cc3)C2=O)cc1 | . | 1 | 8 | -80 | -19 | 14
O=[N+]([O-])c1ccc(-[n+]2ccc3ccccc3c2)c([N+](=O)[O-])c1 | . | 55* | -81* | 34 | 96* | 82*
CSCCC(NC(=O)c1cccc(C)c1)C(=O)NNC(=O)c1cccs1 (stereo not drawn) | . | -19 | -2 | -4 | -4 | -19
O=C1OC(c2ccccc2)(N(Nc2ccccc2)c2ccccc2)c2ccccc21 (stereo not drawn) | . | 16 | 4 | 19 | 19 | 14
C[C@@H]1CN([C@@H](C)CO)C(=O)CCCn2nncc2CO[C@H]1CN(C)C(=O)C1CC1 | . | 8 | 0 | 11 | -18 | -15
CC(=O)Nc1ccc(NC(=O)CSc2nnc(-c3ccc4c(c3)OCO4)o2)cc1 | . | 7 | -7 | -85 | -150 | 3
COc1ccc(CCn2c(C)c(C(C)=O)c(C(C)=O)c2C)cc1OC | 11 | -7 | 5 | 13 | -4 | 12
Cc1cccc(Nc2nc(NCc3ccco3)c3ccccc3n2)c1 | 43 | 31 | -5 | -86 | 85* | 18

Assay outcomes (PubChem BioAssay)
